Data: article PMC7819943, “Rice protein-binding microarrays: a tool to detect cis-acting elements near promoter regions in rice”
Over roughly 68,000 sequences, “fluorescence intensity (a.u.)” has its median near 9,100; the highest 2% begin near 16,000. For the sample, the highest values were picked, then their nearest neighbours and some sequences at random.

target: OsWRKY34 (Oryza sativa, UniProt Q0JBA9 1-250); assay: protein-binding microarray (RPBM); PBS, 2% BSA, 51.3 ng/ul salmon testes DNA, 50 uM zinc acetate, 200 nM TF, 25 C, 1 h; high values mean tight binding; settings: protein: recombinant; tags: N-terminal polyhistidine and DsRed monomer fusion (pET32a); label: CyDye5-dUTP incorporated in the synthesized complementary strand; 3' TTTTT single-stranded linker to array surface; dsDNA, one strand shown
Sequence (Q0JBA9 entry or part of it): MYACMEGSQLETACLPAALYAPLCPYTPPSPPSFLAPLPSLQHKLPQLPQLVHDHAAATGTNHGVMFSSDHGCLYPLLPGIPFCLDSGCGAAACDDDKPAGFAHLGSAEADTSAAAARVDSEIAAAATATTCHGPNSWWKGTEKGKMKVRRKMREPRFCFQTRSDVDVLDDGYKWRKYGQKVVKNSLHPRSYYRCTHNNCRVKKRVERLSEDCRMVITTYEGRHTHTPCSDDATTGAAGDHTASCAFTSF
How it was run: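 Binding signal is reported as fluorescence intensity per feature (arbitrary units) from an Axon 4000B scanner. Incubation used 200 nM of each Ni–NTA-purified, N-terminally polyhistidine- and DsRed-fused transcription factor from E. coli BL21-CodonPlus on a double-stranded custom Agilent array for 1 h at 25 °C, with 50 µM zinc acetate in the buffer, followed by washing.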

Sequence	binding signal
ATACGTCATTTGTATTTGAGTCGGTTTTTAAGTTCCTCCGCGGAGTCACCTAGTGCAG	12200 fluorescence intensity (a.u.)
GGCCTATATATAACCATTGCTGTTGCCCTAAGAATGAATGCGGAGTCACCTAGTGCAG	9380 fluorescence intensity (a.u.)
CTGTTCCGCCACCTACCACCGAGCCGTTGTCTCCCATGACCGGAGTCACCTAGTGCAG	10100 fluorescence intensity (a.u.)
CCTCTATTTCATATTATACGTCGTTGACTTTTTTCTTAGTCGGAGTCACCTAGTGCAG	17400 fluorescence intensity (a.u.)
GCTGGGAGTTAGAACGGTGATCCATCTAGATGTAATGGTCCGGAGTCACCTAGTGCAG	8740 fluorescence intensity (a.u.)
TCTACTTTTCTCCACTCTTTTGCTATAGGGGCTGGGGTGGCGGAGTCACCTAGTGCAG	14200 fluorescence intensity (a.u.)
CTAGGGTTAGGGGTTTGGGTGGGGAAATTTTCACGAGGGACGGAGTCACCTAGTGCAG	14600 fluorescence intensity (a.u.)
TCAAACACGTACTAAAAAGTCAACGGTGTCAAACATTTTGCGGAGTCACCTAGTGCAG	15600 fluorescence intensity (a.u.)
GGAGGTCGGTGGCCTCGGCGGTGGAGGTCGGGGTCGGGGACGGAGTCACCTAGTGCAG	16500 fluorescence intensity (a.u.)
TTTTAACATTTTTCTTGCACTGTTTGACCATTCGTCTTATCGGAGTCACCTAGTGCAG	10400 fluorescence intensity (a.u.)
GGATTGGTTTTGAGATTGTTCTGTCAGATGGGGATTGTTTCGGAGTCACCTAGTGCAG	12700 fluorescence intensity (a.u.)
GACACACGATTTCTTAAGGCTCATACTTTATGCTTGTCTACGGAGTCACCTAGTGCAG	11300 fluorescence intensity (a.u.)
GCATTTCGTGTTCCCTTTTTGCCTTTTTTTCCCCTTTTCTCGGAGTCACCTAGTGCAG	10300 fluorescence intensity (a.u.)
AAGAACACAACACACTTGATATATATACCTCACACACACTCGGAGTCACCTAGTGCAG	8060 fluorescence intensity (a.u.)
CTACTATTGCGTTGTTTTATTTTGGCCAGTTTATTTCAAACGGAGTCACCTAGTGCAG	13400 fluorescence intensity (a.u.)
GGGCGTGGTGGTGGTGGTGGTGGTTATACGGTTTTCGGTTCGGAGTCACCTAGTGCAG	25900 fluorescence intensity (a.u.)
CGCTGCTTCTGATCATCTCCCGTTCTTGCATTCTTCTTCTCGGAGTCACCTAGTGCAG	19400 fluorescence intensity (a.u.)
ACGGTGGCGTTGTGCCCTGTGATGGTGTCCGCGTTGTGTCCGGAGTCACCTAGTGCAG	8990 fluorescence intensity (a.u.)
CTCCGCCTCGCGCCGTTGTCGCCGTCGCCTCGCGCCGCCACGGAGTCACCTAGTGCAG	10100 fluorescence intensity (a.u.)
AGATTTGACTATCCTGCTGGAATCCGGTAACAATTTTTCACGGAGTCACCTAGTGCAG	9560 fluorescence intensity (a.u.)
TGTGGTGCGTGCCGCGTGCGGGAGGGCAGGGTGAGGTGAGCGGAGTCACCTAGTGCAG	8810 fluorescence intensity (a.u.)

Sequence	binding signal
TTTCGACTAACGTTTGACCATTCGTTTTATTCAAAATTTTCGGAGTCACCTAGTGCAG	8880 fluorescence intensity (a.u.)
CTCCCTCTGTTTCAAAATATTTGACACTGTTGACTTTTTACGGAGTCACCTAGTGCAG	11000 fluorescence intensity (a.u.)
GTGCTCGGCTCCTCTCTCAGTAGCTTGTATGTGTCAGTTGCGGAGTCACCTAGTGCAG	10500 fluorescence intensity (a.u.)
CATATGTTTACACCCAAATTTGGCACCTAGGATTAAAATACGGAGTCACCTAGTGCAG	8350 fluorescence intensity (a.u.)
CGTTGTCGCCACCACCACCGCCGCCGTCGCCACAACTCCGCGGAGTCACCTAGTGCAG	20500 fluorescence intensity (a.u.)
TTTGGTAAGATTTGAACGGTTGGTTGTATAGGTCATTGACCGGAGTCACCTAGTGCAG	16900 fluorescence intensity (a.u.)
TCCTCTGGCTTTCTTTTCCCATTTCGTCTCTTGTTTGTTTCGGAGTCACCTAGTGCAG	9160 fluorescence intensity (a.u.)
TGCCGCTGCCGCCGTGTGCCCGAGCGAGCCCACGCCCACACGGAGTCACCTAGTGCAG	8340 fluorescence intensity (a.u.)
TTAATTATTTCTTGGTATTTGGGTTAAGGGTGGTTGTGCCCGGAGTCACCTAGTGCAG	12600 fluorescence intensity (a.u.)
CACAGGGCATGAATTGATGAATAGGATGGCCATTTTTTTTCGGAGTCACCTAGTGCAG	65000 fluorescence intensity (a.u.)
CTGCTTTTATAGTTTGGTGGGCTTTTCTTTGCTAGTGGGCCGGAGTCACCTAGTGCAG	10600 fluorescence intensity (a.u.)
GAGGAGGAGGAGGAGGAGGAGGAGGATGCGGGTGGTGGTGCGGAGTCACCTAGTGCAG	10500 fluorescence intensity (a.u.)
CACGTCACCTGCATATGCCCTTCTTCCTCGCCGGCCACACCGGAGTCACCTAGTGCAG	11000 fluorescence intensity (a.u.)
TCCTGTGCGCCTCCCTCGAGCGTGTGACTGTGTTTGTGACCGGAGTCACCTAGTGCAG	8710 fluorescence intensity (a.u.)
ACTTATATTTTTTTAACGTTTGATTGTTCGTCTTATTAAACGGAGTCACCTAGTGCAG	9470 fluorescence intensity (a.u.)
GGTTTGGTGGCGGAAAAGGTGGAGGCCTAGGTGGTGGTGGCGGAGTCACCTAGTGCAG	8660 fluorescence intensity (a.u.)
GTGTGTTTTTCTGCCATTTTTCGCCTTAGGTCTTCGCAATCGGAGTCACCTAGTGCAG	12300 fluorescence intensity (a.u.)
TTTTACCAACTTTCTTAATACTCGTGTCCACCTAAAAAATCGGAGTCACCTAGTGCAG	8440 fluorescence intensity (a.u.)
CACCACCTTTGTTTGCTGCTCTCCATTTTTTTTCTTCGTTCGGAGTCACCTAGTGCAG	10200 fluorescence intensity (a.u.)
TCCCACGATTTCCTTTCCTGCTTTTCTCATCCCTTTTGTTCGGAGTCACCTAGTGCAG	16500 fluorescence intensity (a.u.)
GGTGGTGGTGGTGGTGGTGGTGGTGTAGGAGGAGGAGGAGCGGAGTCACCTAGTGCAG	27600 fluorescence intensity (a.u.)

Sequence	binding signal
GCCTGCCTGTCTGCCTCCGCGTCTTTTCTGCTGCCCACATCGGAGTCACCTAGTGCAG	19500 fluorescence intensity (a.u.)
ATTCATTACACCATGTTTCTTTCTTTCTTTCGAGGACCCTCGGAGTCACCTAGTGCAG	8370 fluorescence intensity (a.u.)
TGATTGCCTTCTCGATTTTGTTTGTCATTGCGTCTTTGCACGGAGTCACCTAGTGCAG	8190 fluorescence intensity (a.u.)
ACGTAGGAAGGTGGAAGCGGTTTCTTGGGGTTTGGATATGCGGAGTCACCTAGTGCAG	11000 fluorescence intensity (a.u.)
GAGGCGGGTGGGCGAGCTCCGGCGGCGGCGGGGTGGCCTTCGGAGTCACCTAGTGCAG	15800 fluorescence intensity (a.u.)
TATATATATATATATATATATATATATATGTGTGTGTGTGCGGAGTCACCTAGTGCAG	13700 fluorescence intensity (a.u.)
ACGCTGCCGTCTCATTTCGCTTTCGTAGAACTTGCTCCAGCGGAGTCACCTAGTGCAG	8500 fluorescence intensity (a.u.)
TAATTCATGGTTGGTTTTTAATTATATTTCCCTCCTTAAACGGAGTCACCTAGTGCAG	9580 fluorescence intensity (a.u.)
AATCTACAAGATATATAACTAGATGTGTGGTGGGTTGAAACGGAGTCACCTAGTGCAG	8280 fluorescence intensity (a.u.)
TATATATATATATATATATGTGTGTGTGTGTGTGTATGGTCGGAGTCACCTAGTGCAG	9770 fluorescence intensity (a.u.)
CCCATGTTTTTTTTTCATATTTTGCAATCTTCGGTTTAAACGGAGTCACCTAGTGCAG	8520 fluorescence intensity (a.u.)
AGGTCATCGCAGGGCTCCTCTCCATCGCAGCCGCTCCAGCCGGAGTCACCTAGTGCAG	8910 fluorescence intensity (a.u.)
TGGTGGTGGTTGTGGTTGGGTTGGTGTCTGTCTTTTGTACCGGAGTCACCTAGTGCAG	16300 fluorescence intensity (a.u.)
GGTATTGTTGATACTTTCAGTTTTCGCATTTGTTCGCTTCCGGAGTCACCTAGTGCAG	9230 fluorescence intensity (a.u.)
GAATCATGTGCTATCTCGTTAATTATCTGCTCTTTTAGCTCGGAGTCACCTAGTGCAG	9000 fluorescence intensity (a.u.)
CACCACCCAGATCTGTCTCGTCTCTGTTCTTGCCTTCGCTCGGAGTCACCTAGTGCAG	11900 fluorescence intensity (a.u.)
TTGTTGGCTCAATATAGTTATCCTCCTTTGACCCAGTTAACGGAGTCACCTAGTGCAG	9120 fluorescence intensity (a.u.)
GGCAACCACCTCAATTATTATTCCATTCCCTACCACCACTCGGAGTCACCTAGTGCAG	9980 fluorescence intensity (a.u.)
TTGGGGTTGGACCGGTTTTCATCTGTTCTTGTCCTGAGAGCGGAGTCACCTAGTGCAG	10800 fluorescence intensity (a.u.)
TATTTGACGCCGTTGATTTTTTTAAATATGTTTGACCGTTCGGAGTCACCTAGTGCAG	11000 fluorescence intensity (a.u.)
AACGATTTCTTCAGCATTTTCCATCCCCGCGGCTTCTTCTCGGAGTCACCTAGTGCAG	8230 fluorescence intensity (a.u.)

Sequence	binding signal
GCGTCTGGGGCCTCGGGCGGCGCGCGCGGGGAGGGGCGTGCGGAGTCACCTAGTGCAG	10500 fluorescence intensity (a.u.)
GGGTTTGGGGTTGCGATTGGGATTGGTAGGGAGGCTGATGCGGAGTCACCTAGTGCAG	8280 fluorescence intensity (a.u.)
TACCGAACCTTTGGCATATTGACCCTTTTGGCCTTTTATACGGAGTCACCTAGTGCAG	12200 fluorescence intensity (a.u.)
GTGGAGTTGCTTTCTCCTCCTCCTTGTTTGGGTTGGGTGCCGGAGTCACCTAGTGCAG	11900 fluorescence intensity (a.u.)
CTTTTGGTCTTCCCTTTCTTTTCTTCTTCTTCTTCTTCTTCGGAGTCACCTAGTGCAG	10400 fluorescence intensity (a.u.)
GTATGCATTATTATGCTGATTAATTTGGCCTGGTTATTTGCGGAGTCACCTAGTGCAG	8160 fluorescence intensity (a.u.)
CCTGTAATACTTTTGTTAATTCGATCCTACTACATCTTTACGGAGTCACCTAGTGCAG	10400 fluorescence intensity (a.u.)
CCATCCACGCGACGCGGCACAACCTCCCGCGCCCAACACACGGAGTCACCTAGTGCAG	8760 fluorescence intensity (a.u.)
ACGCCGTTGACTTTTTTAAACATGTTTAACCGTTCATCTTCGGAGTCACCTAGTGCAG	47400 fluorescence intensity (a.u.)
GACGGGCGGCGGTGGGGCTGACGCGGGCGACGGAGGGGCTCGGAGTCACCTAGTGCAG	11500 fluorescence intensity (a.u.)
TAAATCCACGACCCTTCAGCTATCTATCTCAGCTCCAATCCGGAGTCACCTAGTGCAG	8170 fluorescence intensity (a.u.)
ACCCACCCACCCACCCGGTCTGTCTCCTAACCCCGGTCGCCGGAGTCACCTAGTGCAG	12600 fluorescence intensity (a.u.)
TATTCCTTTCATTGGGTTTGTGCGGGATGGCTGGTTGGTGCGGAGTCACCTAGTGCAG	18100 fluorescence intensity (a.u.)
CTCGCGCGTGCCCGCCTCTGCTGTTCTTTCTCTCGCCCTCCGGAGTCACCTAGTGCAG	11400 fluorescence intensity (a.u.)
TCACGGCTCATTTTTGAAATAAGTTTTTAGCACAGTTTATCGGAGTCACCTAGTGCAG	8740 fluorescence intensity (a.u.)
GTCTCTTCTCTTCTCTCGTGCAAGGCCGGCAGTGTACCGTCGGAGTCACCTAGTGCAG	9270 fluorescence intensity (a.u.)
GTCATCCTGTTTCACTGCTAGCTCTCCCTAAATTTTGAAACGGAGTCACCTAGTGCAG	8490 fluorescence intensity (a.u.)
GTGTGTTATTTTCTTCCACTCTTTAGTTTTCACTTTTTGACGGAGTCACCTAGTGCAG	9240 fluorescence intensity (a.u.)
GTGTGTTGGTTGTCACAGTACTGTGTGGTGGTGGTGGAAGCGGAGTCACCTAGTGCAG	9220 fluorescence intensity (a.u.)
TCATCTCCATCTTTTTATTTACACGCACACTTCTCAAACTCGGAGTCACCTAGTGCAG	11100 fluorescence intensity (a.u.)
AGGGGAGGTAGGTAAGAAGATTGAACAGTGGAGGGTTGTACGGAGTCACCTAGTGCAG	9840 fluorescence intensity (a.u.)
